Results reported in PubChem BioAssay AID1159580 (chemical genetic matrix, 2015).
The whole screen tested about 5,500 compounds, of which about 2,000 (36%) were called active. Roughly 18% stayed inconclusive and do not appear here. No stated cut-off is given here; in the data, active means normalized growth mostly below about 0.91 (no sharp cut-off); inconclusive means no clear call, values can overlap the other calls; inactive means mostly above about 0.92. This is one part of the list.

Assay: chemical genetic growth profiling, strain panel (AID 1159580);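 further: tested at 20 µM; growth read once vehicle control cultures reached saturation at 30 °C; 1 = growth at the plate median or of vehicle wells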
Settings: growth OD

Measured: normalized growth

COC(=O)[C@]1(C)CCC[C@]2(C)c3ccc(C(C)C)cc3C(=O)CC12 (stereo partly drawn)
inactive: S. cerevisiae deletion strains, locus YJL187C, strain SWE1, stronger effect = lower value 0.956 | S. cerevisiae deletion strains, locus YJR043C, strain POL32, stronger effect = lower value 1.03 | S. cerevisiae deletion strains, locus YJR075W, strain HOC1, stronger effect = lower value 0.914 | S. cerevisiae deletion strains, locus YKL009W, strain mrt4, stronger effect = lower value 0.942 | S. cerevisiae deletion strains, locus YKL068W, stronger effect = lower value 0.984 | S. cerevisiae deletion strains, locus YKL160W, strain elf1, stronger effect = lower value 0.983 | S. cerevisiae deletion strains, locus YKL190W, strain CNB1, stronger effect = lower value 0.967 | S. cerevisiae deletion strains, locus YKR001C, strain vps1, stronger effect = lower value 1.01 | S. cerevisiae deletion strains, locus YKR026C, strain gcn3, stronger effect = lower value 0.975 | S. cerevisiae deletion strains, locus YKR091W, strain srl3, stronger effect = lower value 0.96 | S. cerevisiae deletion strains, locus YLL001W, strain dnm1, stronger effect = lower value 0.986 | S. cerevisiae deletion strains, locus YLL026W, stronger effect = lower value 0.964 | S. cerevisiae deletion strains, locus YLL041C, strain sdh2, stronger effect = lower value 0.958 | S. cerevisiae deletion strains, locus YLR027C, strain aat2, stronger effect = lower value 0.956 | S. cerevisiae deletion strains, locus YLR039C, strain RIC1, stronger effect = lower value 0.978 | S. cerevisiae deletion strains, locus YLR058C, strain SHM2, stronger effect = lower value 0.986 | S. cerevisiae deletion strains, locus YLR102C, strain apc9, stronger effect = lower value 1.01 | S. cerevisiae deletion strains, locus YLR221C, strain rsa3, stronger effect = lower value 1 | S. cerevisiae deletion strains, locus YLR258W, strain gsy2, stronger effect = lower value 0.973 | S. cerevisiae deletion strains, locus YLR262C, strain YPT6 (second series), stronger effect = lower value 0.897 | S. cerevisiae deletion strains, locus YLR262C, strain YPT6, stronger effect = lower value 0.925 | S. cerevisiae deletion strains, locus YLR268W, strain sec22, stronger effect = lower value 0.955 | S. cerevisiae deletion strains, locus YLR320W, strain mms22, stronger effect = lower value 0.991 | S. cerevisiae deletion strains, locus YLR330W, strain CHS5, stronger effect = lower value 0.997 | S. cerevisiae deletion strains, locus YLR342W, strain FKS1 (second series), stronger effect = lower value 0.937 | S. cerevisiae deletion strains, locus YLR342W, strain FKS1, stronger effect = lower value 0.958 | S. cerevisiae deletion strains, locus YLR357W, strain rsc2, stronger effect = lower value 0.989 | S. cerevisiae deletion strains, locus YLR370C, strain arc18, stronger effect = lower value 0.949 | S. cerevisiae deletion strains, locus YLR371W, strain rom2, stronger effect = lower value 1.01 | S. cerevisiae deletion strains, locus YLR384C, strain iki3, stronger effect = lower value 0.96 | S. cerevisiae deletion strains, locus YLR418C, strain cdc73, stronger effect = lower value 0.865 | S. cerevisiae deletion strains, locus YML016C, strain PPZ1, stronger effect = lower value 0.979 | S. cerevisiae deletion strains, locus YML032C, strain rad52, stronger effect = lower value 1.03 | S. cerevisiae deletion strains, locus YML120C, strain ndi1, stronger effect = lower value 0.965 | S. cerevisiae deletion strains, locus YML124C, strain tub3, stronger effect = lower value 0.991 | S. cerevisiae deletion strains, locus YMR058W, strain fet3, stronger effect = lower value 0.969 | S. cerevisiae deletion strains, locus YMR078C, strain ctf18, stronger effect = lower value 1 | S. cerevisiae deletion strains, locus YMR125W, strain sto1, stronger effect = lower value 0.964 | S. cerevisiae deletion strains, locus YMR129W, stronger effect = lower value 0.956 | S. cerevisiae deletion strains, locus YMR205C, strain PFK2, stronger effect = lower value 0.934 | S. cerevisiae deletion strains, locus YMR223W, strain ubp8, stronger effect = lower value 1.02 | S. cerevisiae deletion strains, locus YMR231W, strain pep5, stronger effect = lower value 0.974 | S. cerevisiae deletion strains, locus YMR263W, strain SAP30, stronger effect = lower value 0.961 | S. cerevisiae deletion strains, locus YMR307W, strain GAS1, stronger effect = lower value 0.953 | S. cerevisiae deletion strains, locus YNL067W, strain RPL9B, stronger effect = lower value 0.936 | S. cerevisiae deletion strains, locus YNL071W, strain lat1, stronger effect = lower value 0.952 | S. cerevisiae deletion strains, locus YNL128W, strain TEP1, stronger effect = lower value 0.964 | S. cerevisiae deletion strains, locus YNL153C, strain GIM3, stronger effect = lower value 0.982 | S. cerevisiae deletion strains, locus YNL209W, strain ssb2, stronger effect = lower value 0.992 | S. cerevisiae deletion strains, locus YNL233W, strain BNI4, stronger effect = lower value 0.971 | S. cerevisiae deletion strains, locus YNL248C, strain rpa49, stronger effect = lower value 0.962 | S. cerevisiae deletion strains, locus YNL250W, strain rad50, stronger effect = lower value 0.99 | S. cerevisiae deletion strains, locus YNL271C, strain bni1, stronger effect = lower value 1.01 | S. cerevisiae deletion strains, locus YNL298W, strain CLA4, stronger effect = lower value 1.01 | S. cerevisiae deletion strains, locus YNL307C, strain MCK1, stronger effect = lower value 0.985 | S. cerevisiae deletion strains, locus YNL322C, strain KRE1 (second series), stronger effect = lower value 0.954 | S. cerevisiae deletion strains, locus YNL322C, strain KRE1, stronger effect = lower value 0.979 | S. cerevisiae deletion strains, locus YNR049C, strain mso1, stronger effect = lower value 0.964 | S. cerevisiae deletion strains, locus YNR052C, strain pop2, stronger effect = lower value 1.04 | S. cerevisiae deletion strains, locus YOL006C, strain TOP1, stronger effect = lower value 0.828 | S. cerevisiae deletion strains, locus YOL012C, strain htz1 1.22 | S. cerevisiae deletion strains, locus YOL147C, strain pex11, stronger effect = lower value 1 | S. cerevisiae deletion strains, locus YOR001W, strain rrp6, stronger effect = lower value 0.987 | S. cerevisiae deletion strains, locus YOR061W, strain CKA2, stronger effect = lower value 0.977 | S. cerevisiae deletion strains, locus YOR069W, strain VPS5, stronger effect = lower value 0.996 | S. cerevisiae deletion strains, locus YOR070C, strain gyp1, stronger effect = lower value 0.988 | S. cerevisiae deletion strains, locus YOR080W, strain dia2, stronger effect = lower value 0.965 | S. cerevisiae deletion strains, locus YOR083W, strain WHI5, stronger effect = lower value 0.996 | S. cerevisiae deletion strains, locus YOR106W, strain vam3, stronger effect = lower value 0.965 | S. cerevisiae deletion strains, locus YOR136W, strain idh2, stronger effect = lower value 1.02 | S. cerevisiae deletion strains, locus YOR144C, strain elg1, stronger effect = lower value 0.998 | S. cerevisiae deletion strains, locus YOR184W, strain ser1, stronger effect = lower value 0.982 | S. cerevisiae deletion strains, locus YOR265W, strain rbl2, stronger effect = lower value 0.969 | S. cerevisiae deletion strains, locus YOR290C, strain snf2, stronger effect = lower value 0.949 | S. cerevisiae deletion strains, locus YOR316C, strain cot1, stronger effect = lower value 0.998 | S. cerevisiae deletion strains, locus YPL051W, strain arl3, stronger effect = lower value 0.984 | S. cerevisiae deletion strains, locus YPL055C, strain LGE1, stronger effect = lower value 0.868 | S. cerevisiae deletion strains, locus YPL078C, strain atp4, stronger effect = lower value 0.968 | S. cerevisiae deletion strains, locus YPL106C, strain sse1, stronger effect = lower value 0.989 | S. cerevisiae deletion strains, locus YPL240C, strain hsp82, stronger effect = lower value 0.968 | S. cerevisiae deletion strains, locus YPL241C, strain CIN2, stronger effect = lower value 0.974 | S. cerevisiae deletion strains, locus YPR119W, strain clb2, stronger effect = lower value 0.993 | S. cerevisiae deletion strains, locus YPR141C, strain kar3, stronger effect = lower value 0.981 | S. cerevisiae deletion strains, locus YPR163C, strain tif3, stronger effect = lower value 1 | S. cerevisiae deletion strains, locus YPR167C, strain met16, stronger effect = lower value 0.994 | S. cerevisiae deletion strains, strain wtn01, stronger effect = lower value 0.978 | S. cerevisiae strains, strain wild type, stronger effect = lower value 0.993
active: S. cerevisiae deletion strains, locus YOR270C, strain vph1, stronger effect = lower value 0.673
